In PubChem BioAssay (NCI) one finds growth data, which are given here for 40 molecules.

The structures appear in SMILES notation. The panel holds about 83,000 compounds, 20% with a hit somewhere; the sample as a whole holds those more often.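 96-well plates, one dose, 48 hours. Percent growth reported; active if below 10.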 Values without a mark were called inactive. Active and inactive are the calls of the source.

This assay concerns MDA-MB-468 breast. Nature of the assay: NCI-60 one-dose screen, 48 h (100 = growth as untreated, 0 = no growth, -100 = all killed). Particulars: 10 µM unless noted.
In the case of `C/C1=C/C(=O)O[C@@H]2C[C@@H](CC[C@H](C)/C=C\C=C\CC1)O[C@@](OCCc1ccccc1)([C@@H]1CSC(=O)N1)C2`, the growth was 12.2%.

As for `COc1ccc(N)cc1N`, the growth was 101%.

As to `O=C(CC1(O)C(=O)N(Cc2ccccc2)c2ccc(Br)cc21)c1ccc(C(=O)NCC2CCC3(CC2)OOC2(CCCCC2)OO3)cc1` (stereo not given), the growth was 27.9%.

For the molecule `CC1(C)N=C(N)N=C(N)N1c1ccc(CCC(=O)Nc2ccc(S(=O)(=O)F)cc2)c(Cl)c1`, the growth is 64.2%.

For the molecule `CC(=O)O[C@H]1CCC2(C)C(=CCC3C2CCC2(C)/C(=N/OC(=O)c4ccc(N(CCCl)CCCl)cc4)CCC32)C1` (stereo not given in full), the growth was 79.9%.

For the molecule `Oc1ccc2c3c1OC1[C@@H](O)CC[C@@]4(O)[C@@H](C2)N(CC2CCC2)CC[C@]314` (stereo not given in full), the growth was 99.8%.

Turning to `COc1cc2c(c(OC)c1OC)-c1ccc(O)c(=O)cc1[C@@H](NC(C)=O)CC2`, the growth is 62.8%.

With `CCCn1cc2c3c(cccc31)[C@H]1C[C@@H](C)CN(C)[C@@H]1C2`, the growth was 95.5%.

`CC(Cc1ccc2c(c1)OCO2)NN` (stereo not given): the growth was 105%.

With `CN1C(=O)NC(=O)C(N=Nc2ccc(Cl)cc2)C1=O` (stereo not given), the growth was 90.4%.

As to `C[C@]12CCC3[C@@H](C[C@@H]4SC(Nc5ccccc5)=N[C@@]45CC(=O)CC[C@]35C)[C@@H]1CCC2=O` (stereo not given in full), the growth was -26.8% (active).

On to `O=[N+]([O-])c1ccc(OCc2ccc(S(=O)(=O)F)c(Cl)c2)c(Cl)c1`, for which the growth is 121%.

With `COC1OC(CO)C(O)C(O)[CH]1[Hg][O]C(C)=O` (stereo not given), the growth is 72.2%.

For the molecule `C=CC[PH+](c1ccccc1)c1ccccc1.C=CC[PH+](c1ccccc1)c1ccccc1.[Pt+2].[S-]c1nc2ccccc2[nH]1.[S-]c1nc2ccccc2[nH]1`, the growth is -14% (active).

For `CCOP(=O)(NC)OCC`, the growth was 94.2%.

As for `COc1cccc(C=NC(Cc2cnc[nH]2)C(=O)O)c1O` (stereo not given), the growth is 55.4%.

In the case of `CC(=O)OC[C@]1(C)C=C2C(=O)[C@](C)(O)C3(CC3)C(C)=C2[C@H]1OC(=O)N(C)CCN(C)C(=O)OC(C)(C)C`, the growth is -62.5% (active).

For `CCOP(=O)(OCC)/C(C#N)=C/c1ccc(Br)cc1`, the growth is 101%.

With `CO[C@@H]([CH2][Hg][S]C#N)[C@@H]([CH2][Hg][S]C#N)OC`, the growth was 98.3%.

As to `Oc1ccccc1C=NCCN=Cc1ccccc1O`, the growth was 107%.

As to `CC(C)(C)N(Cc1ccccc1)N=O`, the growth is 93.2%.

Take `[O]=[Sn]([CH]1CCCCC1)[CH]1CCCCC1`: the growth is -92.2% (active).

Take `C[C@]12CC[C@H]3[C@@H](C[C@@H]4SC(Nc5cccc(F)c5)=N[C@@]45CC(=O)CC[C@]35C)[C@@H]1CCC2=O`: the growth is -2.99% (active).

Consider `CCOC(=O)c1ccccc1C(=O)OCC`, for which the growth is 81%.

As to `O=C(CCF)c1ccc(O)cc1`, the growth was 108%.

Turning to `CC1(C)N=C(N)N=C(N)N1c1ccc(CCCCc2ccc(S(=O)(=O)F)cc2)cc1`, the growth was -3.5% (active).

With `O=C(O)C(Cl)(Cl)C(F)(F)F`, the growth is 106%.

For `CC1=C2C(=C[C@@](C)(C=O)[C@@H]2O)C(=O)[C@](C)(O)C12CC2`, the growth is -66.7% (active).

Regarding `CC1(C)N=C(N)N=C(N)N1c1ccc(CCCCc2ccc(Cl)cc2S(=O)(=O)F)c(Cl)c1`, the growth is -22.1% (active).

Consider `COc1ccc(/C=C\c2cc(OC)c(OC)c(OC)c2)cc1OCC(=O)Nc1nc2ccc(C(F)(F)F)cc2s1`, for which the growth is 1.38% (active).

Turning to `COC(=O)[C@H](Cc1c[nH]c2ccccc12)NC(=O)[C@@H](OC)[C@@H]1Cc2cc3cc(OC4CC(OC5CC(O)C(O)C(C)O5)C(O)C(C)O4)c(C)c(O)c3c(O)c2C(=O)[C@H]1OC1CC(OC2CC(OC3CC(C)(O)C(O)C(C)O3)C(O)C(C)O2)C(O)C(C)O1` (stereo not given in full), the growth was -48.8% (active).

As for `COP(=O)(OC)C(O)c1ccc(Cl)cc1` (stereo not given), the growth was 108%.

For the molecule `CC/C(=C/c1ccc(OC)cc1)[N+](=O)[O-]`, the growth was -56.6% (active).

As for `CC1(C)C=Cc2c(ccc3c2[N+]([O-])=C2C3=C[C@@]34NC(=O)[C@]5(CCCN5C3=O)C[C@@H]4C2(C)C)O1`, the growth was 8.16% (active).

Regarding `CCCCNC(c1ccc(Cl)cc1)C(O)c1ccc(Cl)cc1` (stereo not given), the growth is -14.6% (active).

For the molecule `COc1c(O)c2c3c(c1OC)-c1ccccc1CC3N(C)CC2` (stereo not given), the growth is 120%.

Take `N#CC1(C#N)C(c2ccc(N(CCCl)CCCl)cc2)OC23CCCCC2C1(C#N)C(=N)O3` (stereo not given): the growth was 56.5%.

Turning to `Cn1cc(-c2csc(-c3cn(CCCCN4CCCCC4)c4ccccc34)n2)c2cccnc21`, the growth is -26.9% (active).

In the case of `N/C(=N\N=C\c1ccc(-c2ccccc2)cc1)N[N+](=O)[O-]`, the growth was 20%.

With `c1ccc(CCN2CCCCC2Cc2ccccc2)cc1` (stereo not given), the growth is 103%.
